Test results from PubChem BioAssay AID1159580 (chemical genetic matrix, 2015).
About 2,000 (36%) of roughly 5,500 compounds were called active. Not shown: some 18% with an inconclusive outcome. Cut-off read from the data, not from the text of the source: active = normalized growth mostly below about 0.91 (no sharp cut-off); inconclusive = no clear call, values can overlap the other calls; inactive = mostly above about 0.92. The list shows a part of the results.

Assay: chemical genetic growth profiling, strain panel (AID 1159580);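 note: tested at 20 µM; growth read once vehicle control cultures reached saturation at 30 °C; 1 = growth at the plate median or of vehicle wells; lower values mean less growth of the strain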
Conditions: growth OD
[1] = S. cerevisiae deletion strains, locus YAL013W, strain DEP1, hits give low values
[2] = S. cerevisiae deletion strains, locus YGR229C, strain SMI1, hits give low values
[3] = S. cerevisiae deletion strains, locus YMR263W, strain SAP30, hits give low values
[4] = S. cerevisiae deletion strains, locus YMR307W, strain GAS1, hits give low values
[5] = S. cerevisiae deletion strains, locus YNL128W, strain TEP1, hits give low values
[6] = S. cerevisiae deletion strains, locus YPL241C, strain CIN2, hits give low values

Measured: normalized growth

CC(C)(C)NC[C@H](O)COc1nsnc1N1CCOCC1
inactive: [1] 1.01 | S. cerevisiae deletion strains, locus YAL040C, strain CLN3, hits give low values 1.03 | S. cerevisiae deletion strains, locus YCL061C, strain MRC1 (second series), hits give low values 1 | S. cerevisiae deletion strains, locus YDR363W, strain ESC2, hits give low values 0.989 | S. cerevisiae deletion strains, locus YER002W, strain NOP16, hits give low values 0.998 | [2] 1.03 | [3] 0.993 | [4] 0.992 | [5] 0.995 | S. cerevisiae deletion strains, locus YNL175C, strain NOP13, hits give low values 0.997 | S. cerevisiae deletion strains, locus YNL197C, strain WHI3, hits give low values 0.99 | S. cerevisiae deletion strains, locus YNL224C, strain SQS1, hits give low values 0.988 | S. cerevisiae deletion strains, locus YOR083W, strain WHI5 (second series), hits give low values 0.996 | [6] 1

CCS(=O)CCSP(=O)(OC)OC (stereo not given)
inactive: [1] 1.01 | S. cerevisiae deletion strains, locus YBR021W, strain FUR4, hits give low values 1 | S. cerevisiae deletion strains, locus YBR229C, strain ROT2, hits give low values 1.02 | S. cerevisiae deletion strains, locus YCL029C, strain bik1, hits give low values 1 | S. cerevisiae deletion strains, locus YDL035C, strain GPR1, hits give low values 1.01 | S. cerevisiae deletion strains, locus YDL074C, strain BRE1, hits give low values 0.998 | S. cerevisiae deletion strains, locus YDL101C, strain DUN1, hits give low values 1.01 | S. cerevisiae deletion strains, locus YDL134C, strain PPH21, hits give low values 1.01 | S. cerevisiae deletion strains, locus YDL185W, strain tfp1, hits give low values 1.01 | S. cerevisiae deletion strains, locus YDL192W, strain arf1, hits give low values 1 | S. cerevisiae deletion strains, locus YDR101C, strain arx1, hits give low values 1 | S. cerevisiae deletion strains, locus YDR150W, strain NUM1, hits give low values 1.01 | S. cerevisiae deletion strains, locus YDR162C, strain NBP2, hits give low values 1.03 | S. cerevisiae deletion strains, locus YDR318W, strain mcm21, hits give low values 1.01 | S. cerevisiae deletion strains, locus YDR388W, hits give low values 1.01 | S. cerevisiae deletion strains, locus YDR502C, strain sam2, hits give low values 0.995 | S. cerevisiae deletion strains, locus YEL061C, strain CIN8, hits give low values 1.02 | S. cerevisiae deletion strains, locus YER110C, hits give low values 1.01 | S. cerevisiae deletion strains, locus YER155C, strain BEM2, hits give low values 1.02 | S. cerevisiae deletion strains, locus YER167W, strain BCK2, hits give low values 1.02 | S. cerevisiae deletion strains, locus YGL078C, strain dbp3, hits give low values 1.01 | S. cerevisiae deletion strains, locus YGL086W, strain mad1, hits give low values 1 | S. cerevisiae deletion strains, locus YGL248W, strain PDE1, hits give low values 1.01 | S. cerevisiae deletion strains, locus YGR078C, strain PAC10, hits give low values 1.02 | S. cerevisiae deletion strains, locus YGR135W, strain pre9, hits give low values 1.01 | [2] 0.999 | S. cerevisiae deletion strains, locus YGR252W, strain gcn5, hits give low values 0.945 | S. cerevisiae deletion strains, locus YHR030C, strain SLT2, hits give low values 1 | S. cerevisiae deletion strains, locus YHR079C, strain IRE1 (second series), hits give low values 1.01 | S. cerevisiae deletion strains, locus YHR094C, strain hxt1, hits give low values 1.01 | S. cerevisiae deletion strains, locus YHR129C, strain ARP1, hits give low values 1.02 | S. cerevisiae deletion strains, locus YHR200W, strain rpn10, hits give low values 1 | S. cerevisiae deletion strains, locus YIL066C, strain RNR3, hits give low values 1.03 | S. cerevisiae deletion strains, locus YIL073C, strain SPO22, hits give low values 1.06 | S. cerevisiae deletion strains, locus YIL125W, strain kgd1, hits give low values 0.997 | S. cerevisiae deletion strains, locus YIR030C, strain dcg1, hits give low values 1.01 | S. cerevisiae deletion strains, locus YJL095W, strain BCK1, hits give low values 1.03 | S. cerevisiae deletion strains, locus YJL134W, strain LCB3, hits give low values 1.01 | S. cerevisiae deletion strains, locus YJL168C, strain set2, hits give low values 1 | S. cerevisiae deletion strains, locus YJL187C, strain SWE1 (second series), hits give low values 1.02 | S. cerevisiae deletion strains, locus YJR043C, strain POL32, hits give low values 1.02 | S. cerevisiae deletion strains, locus YJR075W, strain HOC1, hits give low values 0.99 | S. cerevisiae deletion strains, locus YKL009W, strain mrt4, hits give low values 0.977 | S. cerevisiae deletion strains, locus YKL068W, hits give low values 1 | S. cerevisiae deletion strains, locus YKL085W, strain MDH1 (second series), hits give low values 1.01 | S. cerevisiae deletion strains, locus YKL085W, strain MDH1, hits give low values 1.01 | S. cerevisiae deletion strains, locus YKL190W, strain CNB1, hits give low values 1.01 | S. cerevisiae deletion strains, locus YKR001C, strain vps1, hits give low values 1 | S. cerevisiae deletion strains, locus YLR039C, strain RIC1, hits give low values 1.04 | S. cerevisiae deletion strains, locus YLR058C, strain SHM2, hits give low values 1.02 | S. cerevisiae deletion strains, locus YLR102C, strain apc9, hits give low values 1 | S. cerevisiae deletion strains, locus YLR262C, strain YPT6, hits give low values 1.02 | S. cerevisiae deletion strains, locus YLR268W, strain sec22, hits give low values 0.999 | S. cerevisiae deletion strains, locus YLR330W, strain CHS5, hits give low values 1.01 | S. cerevisiae deletion strains, locus YLR342W, strain FKS1 (second series), hits give low values 1.02 | S. cerevisiae deletion strains, locus YLR371W, strain rom2, hits give low values 0.999 | S. cerevisiae deletion strains, locus YLR418C, strain cdc73, hits give low values 0.984 | S. cerevisiae deletion strains, locus YML016C, strain PPZ1, hits give low values 1.01 | S. cerevisiae deletion strains, locus YML032C, strain rad52, hits give low values 1.01 | S. cerevisiae deletion strains, locus YML124C, strain tub3, hits give low values 1.01 | S. cerevisiae deletion strains, locus YMR078C, strain ctf18, hits give low values 1.01 | S. cerevisiae deletion strains, locus YMR223W, strain ubp8, hits give low values 1 | [3] 1.02 | [4] 1 | S. cerevisiae deletion strains, locus YNL067W, strain RPL9B, hits give low values 1.01 | [5] 1.02 | S. cerevisiae deletion strains, locus YNL153C, strain GIM3, hits give low values 1.01 | S. cerevisiae deletion strains, locus YNL233W, strain BNI4, hits give low values 1.01 | S. cerevisiae deletion strains, locus YNL250W, strain rad50, hits give low values 1.01 | S. cerevisiae deletion strains, locus YNL271C, strain bni1, hits give low values 1 | S. cerevisiae deletion strains, locus YNL298W, strain CLA4, hits give low values 1.01 | S. cerevisiae deletion strains, locus YNL307C, strain MCK1, hits give low values 1.01 | S. cerevisiae deletion strains, locus YNL322C, strain KRE1, hits give low values 1.01 | S. cerevisiae deletion strains, locus YNR052C, strain pop2, hits give low values 1 | S. cerevisiae deletion strains, locus YOL006C, strain TOP1, hits give low values 1.01 | S. cerevisiae deletion strains, locus YOL012C, strain htz1 0.877 | S. cerevisiae deletion strains, locus YOL147C, strain pex11, hits give low values 1 | S. cerevisiae deletion strains, locus YOR061W, strain CKA2, hits give low values 1.01 | S. cerevisiae deletion strains, locus YOR069W, strain VPS5, hits give low values 1 | S. cerevisiae deletion strains, locus YOR136W, strain idh2, hits give low values 1 | S. cerevisiae deletion strains, locus YOR144C, strain elg1, hits give low values 1.01 | S. cerevisiae deletion strains, locus YOR184W, strain ser1, hits give low values 1 | S. cerevisiae deletion strains, locus YOR316C, strain cot1, hits give low values 1 | S. cerevisiae deletion strains, locus YPL055C, strain LGE1, hits give low values 1.01 | [6] 1.01 | S. cerevisiae deletion strains, locus YPR119W, strain clb2, hits give low values 1.01 | S. cerevisiae deletion strains, locus YPR141C, strain kar3, hits give low values 0.997 | S. cerevisiae deletion strains, locus YPR163C, strain tif3, hits give low values 1.01 | S. cerevisiae deletion strains, locus YPR167C, strain met16, hits give low values 0.998 | S. cerevisiae deletion strains, strain wtn01, hits give low values 0.996 | S. cerevisiae strains, strain wild type, hits give low values 1.01
